Most compounds without a hit are left out; they make up all but 3.8% or so of the library.
A549 tox – kills or reduces viability of A549 cells in Nrf2 counter-screen | A549 ARE-Fluc cells, CellTiter-Fluor viability, 18-24 h | 0.16% of 390,000 active | Potency, µM (highest dose often 46 µM), for the others: top-dose activity change, negative = cytotoxicity, most hits filed as inhibitors | AID 504648; further: on the % scale 0 is the no-effect control and ±100 the full control effect
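Cytotoxicity counterscreen: CellTiter-Fluor fluorescence was measured in A549 ARE_Fluc cells after 18-24 h of compound exposure in a concentration series. The subsequent BugLite luminescent read reports ARE-luciferase activity.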
IDH1 R132H inh – human IDH1 R132H inhibition; IDH1-R132H enzyme, NADPH consumption, diaphorase/resazurin fluorescence; Potency, µM (titrated, usually from 76.6 µM), for the others: at the top dose activity change, negative = inhibition, usual class: inhibitors; 0.093% of 390,000 active; AID 602179; further: on the % scale 0 is the no-effect control and ±100 the full control effect; nearly all actives have a fitted effect of over 65% in size
Target sequence (O75874 whole entry R132H, stated change not applied): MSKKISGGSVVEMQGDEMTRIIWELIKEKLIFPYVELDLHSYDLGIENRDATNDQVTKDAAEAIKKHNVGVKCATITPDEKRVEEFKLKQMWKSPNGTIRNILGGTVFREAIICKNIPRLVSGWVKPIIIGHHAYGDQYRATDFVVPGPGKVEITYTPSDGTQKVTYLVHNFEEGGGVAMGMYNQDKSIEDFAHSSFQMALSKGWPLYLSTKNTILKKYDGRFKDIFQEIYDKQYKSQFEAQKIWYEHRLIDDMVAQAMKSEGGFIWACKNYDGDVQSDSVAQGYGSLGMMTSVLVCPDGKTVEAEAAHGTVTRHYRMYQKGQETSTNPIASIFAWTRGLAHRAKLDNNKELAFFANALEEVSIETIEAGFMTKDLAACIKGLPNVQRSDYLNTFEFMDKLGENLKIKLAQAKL
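IDH1-R132H (0.5 ug/mL) preincubated 30 min with compound, then NADPH (0.016 mM) and alpha-KG (2 mM) added; 80 min at RT, pH 7.5. Remaining NADPH coupled via diaphorase/resazurin to fluorescence (540/590 nm); concentration-response curves normalized to no-enzyme control.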
ELG1 repair inh – inhibitors of ELG1-dependent DNA repair in HEK293T cells. HEK293T ELG1-luciferase reporter, luminescence, 16 h; DNA damage induced by 5-fluorouridine. Potency, µM (doses to about 46.1 µM), for the others: at the top dose activity change, negative = inhibition, most hits filed as inhibitors. 2.3% of 330,000 active. AID 504467; further: on the % scale 0 is the no-effect control and ±100 the full control effect; nearly all actives have a fitted effect of over 55% in size
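In this reporter screen, reduction of luminescence relative to DMSO vehicle indicated activity. Compounds and 5-fluorouridine were added together to 2,000 cells per well, incubated for 16 hr at 37 °C, then developed with ONE-Glo.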
Nrf2 activator – Nrf2 pathway activation; 0.31% of 410,000 active; AREc32 ARE-luciferase reporter (MCF7-derived line), luminescence, 24 h; Potency, µM (highest dose often 46.1 µM), for inactives: at the top dose activation, most hits filed as activators; further: % of control where 0% means no effect; nearly all actives have a fitted effect of over 65% in size
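Steps: seed AREc32_Fluc cells (1000/well, 5% FBS OPTI-MEM); incubate overnight at 37 deg C; add 23 nL compound; incubate 24 hr; add Steady-Glo; hold 30 min RT; read luminescence.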
Nrf2 block – blocks Nrf2 signaling; A549 ARE-Fluc reporter, luciferase luminescence, 18-24 h; 2.1% of 360,000 active; Potency, µM (highest dose often 46 µM), for the others: top-dose activity change, negative = inhibition, usual class: inhibitors; AID 504444; further: on the % scale 0 is the no-effect control and ±100 the full control effect; nearly all actives have a fitted effect of over 60% in size
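Two sequential reads on A549 ARE_Fluc cells exposed to compound for 18-24 h: a CellTiter-Fluor fluorescence read for viability, then a luciferase luminescence read for Nrf2/ARE activity.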
The depositor's hits bear a star; ? = inconclusive; · = not tested or not shown; [ ] = another dose, or the depositor's remark. The call rests on the fitted dose curve; in most records, active means well fitted curve in the direction sought with a large enough effect; inconclusive means small, poorly fitted or top-dose-only effect, or another doubt; inactive means no such curve, though single readings can be large; an effect the other way counts as inactive or inconclusive. Potency means the concentration at half of the fitted maximal effect.

SMILES	A549 tox	IDH1 R132H inh	ELG1 repair inh	Nrf2 activator	Nrf2 block
CCN(Cc1ccccc1)c1ccc(Br)cn1	7%	·	·	·	23%
Cc1nnc(SCC(=O)N2CCOCC2)c2ccccc12	1%	4%	0%	?	9.2µM*
COCCNC(=S)N1CCc2cc(OC)c(OC)cc2C1COc1ccc(F)cc1 (stereo not drawn)	0%	7%	16µM*	0%	11%
CN(C(=O)c1cccc(NC(=O)Cc2ccc(NC(=O)C3CCCN(C(=O)CCc4ccccc4)C3)cc2)c1)C1CCCC1 (stereo not drawn)	?	-1%[38.3 µM]	·	4%	21µM*
CCc1ccc(NS(=O)(=O)c2ccc(OC)c3ncccc23)cc1	-1%	-8%	6%	0%	4%
CC(=O)Nc1cc2oc3ccccc3c2cc1[N+](=O)[O-]	2%	3%	·	?	?
Cc1cc(Cl)ccc1OCC(=O)NCC(c1cccs1)N1CCOCC1 (stereo not drawn)	-5%	5%	-20%	0%	18µM*
C[n+]1c2n(c3ccccc31)N=C(c1ccc(-c3ccccc3)cc1)CS2	?	2%	?	-1%	10µM*
O=C1C=CC2=C3c4cc(O)c(O)cc4CC3(O)COC2=C1O (stereo not drawn)	?	-7%	·	1%	-26%
CCOc1ccc(NC(=O)Cn2c(=O)n(Cc3ccco3)c(=O)c3ccc(C(=O)NC4CCCC4)cc32)cc1	5%	4%	·	0%	-2%
O=C(CSc1ncc(-c2ccccc2)[nH]1)Nc1cccc(O)c1	-1%	-1%	16µM*	4%	8%
CCOC(=O)COc1ccc(C)cc1C(=O)c1ccn2nc(-c3ccc(Cl)cc3)cc2n1	10%	-16%	·	1%	22%
CCOC(=O)c1c(-c2ccc(C)o2)csc1NC(=S)NC(=O)c1cccs1	-4%	2%	16µM*	9%	-3%
O=C(c1cc(COc2c(F)cccc2F)on1)N1CCC(c2ccncc2)CC1	-19%	2%	?	3%	7.3µM*
CC(=O)[C@]1(O)Cc2c(O)c3c(c(O)c2[C@@H](O[C@H]2C[C@H](N)[C@H](O)[C@H](C)O2)C1)C(=O)c1ccccc1C3=O	?	-20%	·	-3%	?
CS(=O)(=O)c1ccc(NC(=O)c2cccc(S(=O)(=O)N3CCN(Cc4ccccc4)CC3)c2)cc1	-17%	4%	?	0%	13µM*
CC(=O)N1CCN(S(=O)(=O)c2cccc(C(=O)NCc3ccc(F)cc3)c2)CC1	0%	-2%	-24%	0%	?
O=C(C1=C[C@H](C2CCCCC2)C[C@H](OCCCCO)O1)N1CCN(Cc2ccc3c(c2)OCO3)CC1	?	-1%	?	6%	18µM*
Cn1c(NC(=O)/C=C/c2ccccc2)cc(=O)n(C)c1=O	-2%	5%	?	7.1µM*	?
S=C(N/N=C/c1ccco1)NC1CC2CCC1C2 (stereo not drawn)	3%	5%	?	13µM*	?
COc1ccc(CCn2c(C)nc3ccccc3c2=O)cc1OC	-17%	-2%	?	0%	?
O=C(CSC(=S)N1CCCC1)NCC(=O)Nc1ccc(F)c(F)c1	-8%	0%	0%	0%	5%
CCCC(C)C(=O)Nc1nc(C)c(-c2csc(Nc3cc(OC)ccc3OC)n2)s1 (stereo not drawn)	1%	12%	18µM*	-1%	-21%
O=C(Nc1ccc(F)cc1C(F)(F)F)C1CCN(c2ncccn2)CC1	6%	-6%	·	1%	3%
COc1ccccc1CNC(=O)C(=O)NCC(c1ccco1)S(=O)(=O)c1ccc(C)cc1 (stereo not drawn)	10%	-12%	·	-1%	·
SMILES	A549 tox	IDH1 R132H inh	ELG1 repair inh	Nrf2 activator	Nrf2 block
O=C(NNC(=O)c1ccccc1OCc1ccccc1)c1ccccc1O	-4%	32%	?	0%	-24%
COc1cccc(OC)c1C(=O)N1CCN(Cc2ccc3c(c2)OCO3)CC1	0%	2%	-12%	0%	9%
CCCc1cc(C(=O)Nc2ccc(C(=O)c3ccccc3)cc2)n(C)n1	?	8%	?	-1%	21µM*
NC(=O)c1ccsc1NC(=O)COC(=O)c1ccc(Cl)c(N)c1	15%	7%	12µM*	-1%	22%
CC(=O)N(Cc1ccc(F)cc1)C1=C(NCCc2ccccc2)C(=O)c2ccccc2C1=O	23µM*	8%	?	-1%	21µM*
CCOc1ccc(NC(=O)CN(C)C(=O)CCc2ccccc2Cl)cc1OCC	0%	4%	2%	0%	3%
O=S(=O)(c1ccc2ccccc2c1)N1CCN(C(=S)Nc2ccccc2F)CC1	-1%	-1%	?	0%	15µM*
Fc1cccc(Cc2c(-c3ccco3)nc3c4ccccc4ccn23)c1	·	·	·	5µM*	·
Cc1ccc(CCNC(=O)C2COc3ccccc3C2)cc1 (stereo not drawn)	9%	-10%	·	5%	·
O=C(Nc1cccnc1)c1ccc([N+](=O)[O-])s1	-15%	14%	?	?	?
O=c1[nH]c(C2CCN(S(=O)(=O)c3ccccc3)CC2)nc2c1nnn2Cc1cccc(Cl)c1	12%	5%	9%	3%	-1%
O=C1c2ccccc2NC(c2cccc(O)c2)N1c1ccccc1 (stereo not drawn)	3%	3%	-15%	3%	4%
Cc1ccc(NC(=O)c2cnc3cc(C)ccn3c2=O)c(C)c1	-18%	1%	·	3%	?
CN(C)c1ccc(C(=O)N/N=C/c2cc(Br)cc(Br)c2O)cc1	-12%	-2%	?	-1%	13µM*
C/C(=N\NC(=O)c1ccccc1Cl)c1ccccn1	?	11%	?	2%	?
CCOC(=O)c1c(NCc2ccccc2)n[nH]c1C	0%	0%	7%	2%	-2%
CC(=O)Oc1ccc(C#C/C=C2\c3ccccc3C(=O)N2c2ccccc2)cc1	?	-6%[38.3 µM]	27%	?	?
O=C1C=CC(O)(c2cc(=O)c3c(O)cc(O)cc3o2)C=C1	?	-3%[38.3 µM]	3.3µM*	-3%	?
COc1cc(NC(=S)NCCC(c2ccccc2)c2ccccc2)cc(OC)c1	?	0%	-20%	2%	23µM*
COc1ccc(S(=O)(=O)NC(=O)C2(C)CCN2C(=O)Cc2cc(C)cc(C)c2)cc1OC (stereo not drawn)	·	·	·	-1%	·
Cc1c(-c2ccc(Br)cc2)nc2ccccn12	6%	12%	?	4µM*	?
